{
  "source": "PubChem BioAssay AID1159580",
  "about": "(chemical genetic matrix, 2015)",
  "assay": "chemical genetic growth profiling, strain panel (AID 1159580);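 note: tested at 20 µM; growth read once vehicle control cultures reached saturation at 30 °C; 1 = growth at the plate median or of vehicle wells; lower values mean less growth of the strain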",
  "conditions": "S. cerevisiae deletion strains, growth OD",
  "note": "Where “and” joins values, the source holds several entries; their conditions need not be identical. Identical values can stand only once. Out of some 5,500 compounds screened, about 2,000 (36%) were called active. Not shown: some 18% with an inconclusive outcome. Some of the results follow. Values without a mark were called inactive. Cut-off read from the data, not from the text of the source: active = normalized growth mostly below about 0.91 (no sharp cut-off); inconclusive = no clear call, values can overlap the other calls; inactive = mostly above about 0.92.",
  "data": [
    {"smiles": "O=[N+]([O-])c1cc([As](=O)(O)O)ccc1O", "values": [
      {"measurement": "normalized growth", "setting": "locus YAL013W, strain DEP1, active compounds read low", "value": 0.987},
      {"measurement": "normalized growth", "setting": "locus YAL021C, strain ccr4, active compounds read low", "value": 0.965},
      {"measurement": "normalized growth", "setting": "locus YAL026C, strain drs2, active compounds read low", "value": 0.975},
      {"measurement": "normalized growth", "setting": "locus YAL030W, strain snc1, active compounds read low", "value": 0.971},
      {"measurement": "normalized growth", "setting": "locus YBL061C, strain skt5, active compounds read low", "value": 0.979},
      {"measurement": "normalized growth", "setting": "locus YBR009C, strain hhf1, active compounds read low", "value": 0.975},
      {"measurement": "normalized growth", "setting": "locus YBR021W, strain FUR4, active compounds read low", "value": 1.01},
      {"measurement": "normalized growth", "setting": "locus YBR023C, strain chs3, active compounds read low", "value": 0.986},
      {"measurement": "normalized growth", "setting": "locus YBR171W, strain sec66, active compounds read low", "value": 0.946},
      {"measurement": "normalized growth", "setting": "locus YBR229C, strain ROT2, active compounds read low", "value": 1},
      {"measurement": "normalized growth", "setting": "locus YBR231C, strain swc5, active compounds read low", "value": 0.946},
      {"measurement": "normalized growth", "setting": "locus YBR279W, strain paf1, active compounds read low", "value": 0.963},
      {"measurement": "normalized growth", "setting": "locus YCL011C, strain gbp2, active compounds read low", "value": 0.991},
      {"measurement": "normalized growth", "setting": "locus YCL016C, strain dcc1, active compounds read low", "value": 0.99},
      {"measurement": "normalized growth", "setting": "locus YCL029C, strain bik1, active compounds read low", "value": 0.914},
      {"measurement": "normalized growth", "setting": "locus YCL069W, strain vba3, active compounds read low", "value": 0.967},
      {"measurement": "normalized growth", "setting": "locus YCR088W, strain abp1, active compounds read low", "value": 0.975},
      {"measurement": "normalized growth", "setting": "locus YDL005C, strain med2, active compounds read low", "value": 0.972},
      {"measurement": "normalized growth", "setting": "locus YDL035C, strain GPR1, active compounds read low", "value": 1},
      {"measurement": "normalized growth", "setting": "locus YDL040C, strain nat1, active compounds read low", "value": 0.958},
      {"measurement": "normalized growth", "setting": "locus YDL074C, strain BRE1, active compounds read low", "value": 0.977},
      {"measurement": "normalized growth", "setting": "locus YDL101C, strain DUN1, active compounds read low", "value": 1},
      {"measurement": "normalized growth", "setting": "locus YDL134C, strain PPH21, active compounds read low", "value": 0.989},
      {"measurement": "normalized growth", "setting": "locus YDL185W, strain tfp1, active compounds read low", "value": 0.978},
      {"measurement": "normalized growth", "setting": "locus YDL192W, strain arf1, active compounds read low", "value": "0.214 (active)"},
      {"measurement": "normalized growth", "setting": "locus YDR001C, strain nth1, active compounds read low", "value": 0.967},
      {"measurement": "normalized growth", "setting": "locus YDR069C, strain doa4, active compounds read low", "value": 0.945},
      {"measurement": "normalized growth", "setting": "locus YDR101C, strain arx1, active compounds read low", "value": "0.759 (active)"},
      {"measurement": "normalized growth", "setting": "locus YDR137W, strain rgp1, active compounds read low", "value": 0.984},
      {"measurement": "normalized growth", "setting": "locus YDR150W, strain NUM1, active compounds read low", "value": 0.987},
      {"measurement": "normalized growth", "setting": "locus YDR159W, strain sac3, active compounds read low", "value": 0.978},
      {"measurement": "normalized growth", "setting": "locus YDR162C, strain NBP2, active compounds read low", "value": 0.962},
      {"measurement": "normalized growth", "setting": "locus YDR195W, strain ref2", "value": 0.898},
      {"measurement": "normalized growth", "setting": "locus YDR297W, strain sur2, active compounds read low", "value": 0.971},
      {"measurement": "normalized growth", "setting": "locus YDR318W, strain mcm21, active compounds read low", "value": "0.0896 (active)"},
      {"measurement": "normalized growth", "setting": "locus YDR334W, strain swr1, active compounds read low", "value": 0.958},
      {"measurement": "normalized growth", "setting": "locus YDR335W, strain msn5, active compounds read low", "value": 0.972},
      {"measurement": "normalized growth", "setting": "locus YDR388W, active compounds read low", "value": "0.112 (active)"},
      {"measurement": "normalized growth", "setting": "locus YDR392W, strain spt3, active compounds read low", "value": 0.989},
      {"measurement": "normalized growth", "setting": "locus YDR502C, strain sam2, active compounds read low", "value": "0.247 (active)"},
      {"measurement": "normalized growth", "setting": "locus YEL003W, strain gim4, active compounds read low", "value": 0.963},
      {"measurement": "normalized growth", "setting": "locus YEL037C, strain rad23, active compounds read low", "value": 0.953},
      {"measurement": "normalized growth", "setting": "locus YEL061C, strain CIN8 (second series), active compounds read low", "value": 0.971},
      {"measurement": "normalized growth", "setting": "locus YEL061C, strain CIN8, active compounds read low", "value": 0.993},
      {"measurement": "normalized growth", "setting": "locus YER015W, strain faa2, active compounds read low", "value": 0.958},
      {"measurement": "normalized growth", "setting": "locus YER016W, strain bim1, active compounds read low", "value": 0.997},
      {"measurement": "normalized growth", "setting": "locus YER110C, active compounds read low", "value": "0.566 (active)"},
      {"measurement": "normalized growth", "setting": "locus YER111C, strain swi4, active compounds read low", "value": 0.949},
      {"measurement": "normalized growth", "setting": "locus YER155C, strain BEM2 (second series), active compounds read low", "value": 0.953},
      {"measurement": "normalized growth", "setting": "locus YER155C, strain BEM2, active compounds read low", "value": 0.998},
      {"measurement": "normalized growth", "setting": "locus YER167W, strain BCK2, active compounds read low", "value": 1.02},
      {"measurement": "normalized growth", "setting": "locus YFR010W, strain ubp6, active compounds read low", "value": 0.949},
      {"measurement": "normalized growth", "setting": "locus YGL078C, strain dbp3, active compounds read low", "value": "0.406 (active)"},
      {"measurement": "normalized growth", "setting": "locus YGL086W, strain mad1, active compounds read low", "value": "0.0902 (active)"},
      {"measurement": "normalized growth", "setting": "locus YGL167C, strain pmr1, active compounds read low", "value": 0.971},
      {"measurement": "normalized growth", "setting": "locus YGL173C, strain kem1, active compounds read low", "value": 0.964},
      {"measurement": "normalized growth", "setting": "locus YGL227W, strain vid30, active compounds read low", "value": 0.964},
      {"measurement": "normalized growth", "setting": "locus YGL240W, strain doc1, active compounds read low", "value": 0.946},
      {"measurement": "normalized growth", "setting": "locus YGL248W, strain PDE1, active compounds read low", "value": 0.992},
      {"measurement": "normalized growth", "setting": "locus YGL253W, strain hxk2, active compounds read low", "value": 0.963},
      {"measurement": "normalized growth", "setting": "locus YGR078C, strain PAC10, active compounds read low", "value": 0.958},
      {"measurement": "normalized growth", "setting": "locus YGR135W, strain pre9, active compounds read low", "value": "0.089 (active)"},
      {"measurement": "normalized growth", "setting": "locus YGR229C, strain SMI1, active compounds read low", "value": 0.981},
      {"measurement": "normalized growth", "setting": "locus YGR252W, strain gcn5, active compounds read low", "value": "0.255 (active)"},
      {"measurement": "normalized growth", "setting": "locus YHR013C, strain ard1, active compounds read low", "value": 0.986},
      {"measurement": "normalized growth", "setting": "locus YHR027C, strain rpn1, active compounds read low", "value": 0.972},
      {"measurement": "normalized growth", "setting": "locus YHR030C, strain SLT2, active compounds read low", "value": "0.998 and 1.06"},
      {"measurement": "normalized growth", "setting": "locus YHR079C, strain IRE1 (second series), active compounds read low", "value": "0.791 (active)"},
      {"measurement": "normalized growth", "setting": "locus YHR079C, strain IRE1, active compounds read low", "value": 1.09},
      {"measurement": "normalized growth", "setting": "locus YHR094C, strain hxt1, active compounds read low", "value": "0.25 (active)"},
      {"measurement": "normalized growth", "setting": "locus YHR129C, strain ARP1, active compounds read low", "value": 0.999},
      {"measurement": "normalized growth", "setting": "locus YHR142W, strain chs7, active compounds read low", "value": 0.968},
      {"measurement": "normalized growth", "setting": "locus YHR200W, strain rpn10, active compounds read low", "value": "0.26 (active)"},
      {"measurement": "normalized growth", "setting": "locus YIL066C, strain RNR3, active compounds read low", "value": 1.04},
      {"measurement": "normalized growth", "setting": "locus YIL073C, strain SPO22, active compounds read low", "value": 1.06},
      {"measurement": "normalized growth", "setting": "locus YIL125W, strain kgd1, active compounds read low", "value": "0.521 (active)"},
      {"measurement": "normalized growth", "setting": "locus YIR030C, strain dcg1, active compounds read low", "value": "0.629 (active)"},
      {"measurement": "normalized growth", "setting": "locus YJL092W, strain hpr5, active compounds read low", "value": 0.969},
      {"measurement": "normalized growth", "setting": "locus YJL095W, strain BCK1 (second series), active compounds read low", "value": 0.966},
      {"measurement": "normalized growth", "setting": "locus YJL095W, strain BCK1, active compounds read low", "value": "0.999 and 1.02"},
      {"measurement": "normalized growth", "setting": "locus YJL115W, strain asf1, active compounds read low", "value": 0.962},
      {"measurement": "normalized growth", "setting": "locus YJL129C, strain trk1, active compounds read low", "value": 0.936},
      {"measurement": "normalized growth", "setting": "locus YJL134W, strain LCB3, active compounds read low", "value": 0.991},
      {"measurement": "normalized growth", "setting": "locus YJL154C, strain vps35, active compounds read low", "value": 0.945},
      {"measurement": "normalized growth", "setting": "locus YJL164C, strain tpk1, active compounds read low", "value": 1},
      {"measurement": "normalized growth", "setting": "locus YJL166W, strain qcr8, active compounds read low", "value": 0.977},
      {"measurement": "normalized growth", "setting": "locus YJL168C, strain set2, active compounds read low", "value": "0.453 (active)"},
      {"measurement": "normalized growth", "setting": "locus YJL187C, strain SWE1 (second series), active compounds read low", "value": 1},
      {"measurement": "normalized growth", "setting": "locus YJL187C, strain SWE1, active compounds read low", "value": 0.964},
      {"measurement": "normalized growth", "setting": "locus YJR043C, strain POL32, active compounds read low", "value": 1.02},
      {"measurement": "normalized growth", "setting": "locus YJR066W, strain TOR1, active compounds read low", "value": 0.989}
    ]}
  ]
}
